# Experimental data: PubChem BioAssay (NCI)
# About 83,000 compounds went through this panel and 20% of them were active in at least one assay; those are over-represented in the sample as a whole.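 Cells were grown in 96-well plates and exposed to the test compound at a single concentration for 48 hours; results are reported as percent growth, with values below 10 considered active.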 Activity calls are given as the source filed them.
# Tested on: HL-60(TB) leukemia
# Assay: NCI-60 one-dose screen, 48 h (100 = growth as untreated, 0 = no growth, -100 = all killed)
# Settings: 10 µM unless noted
row,Compound,growth
1,COc1ccc(Nc2ccc3ccccc3c2)cc1,91.3% (inactive)
2,CC1(C)CC[C@]23CC[C@]4(C)[C@H](CC[C@@H]5[C@@]6(C)C/C(=C/O)C(=O)C(C)(C)[C@@H]6CC[C@]54C)[C@H]2[C@H]1OC3,102% (inactive)
3,COc1cc(/C(Cl)=C/C=C/C(=O)c2c(C)[n+]([O-])c3ccc(Cl)cc3[n+]2[O-])cc(OC)c1OC,11.9% (inactive)
4,COc1ccc(/C(C#N)=C/c2nc3c(N4CCOCC4)nc(Cl)nc3n2C)cc1OC,-28% (active)
5,CC(C)(C)OC(=O)NC(CSCc1ccccc1)C(=O)ON1C(=O)CCC1=O (stereo not given),70.9% (inactive)
6,COc1cc(/C=C/C(=O)c2ccc(-n3cc(CN4CCN(c5cc6c(cc5F)c(=O)c(C(=O)O)cn6C5CC5)CC4)nn3)cc2)cc(OC)c1OC,98.8% (inactive)
7,O=C1/C(=C2\SC(=S)N(C3CC3)C2=O)SC(=S)N1C1CC1,104% (inactive)
8,COc1ccc(-c2cc(-c3ccc(Cl)cc3)c(C#N)c(=O)n2CCCCCC(=O)Nc2ccccc2N)cc1,-14.5% (active)
9,Cn1cc(-c2noc(-c3cn(C)c4ncc(F)cc34)n2)c2cc(Cl)ccc21,82.6% (inactive)
10,CC(C)(C)OC(=O)CC1(O)CCCCC1,106% (inactive)
11,COc1ccc(-c2nn(-c3cccc(Cl)c3)cc2-c2cc(-c3ccc(Br)cc3)nc(N)n2)cc1,88.4% (inactive)
12,COc1ccc(-c2nn(-c3cccc(NC(=O)Nc4ccccc4)c3)cc2-c2ccncc2)cc1Cl,-10.6% (active)
13,Nc1ccc2cc3ccc(N)cc3nc2c1,110% (inactive)
14,CCCc1n(Cc2ccc3ccccc3n2)cc[n+]1Cc1ccc2ccccc2n1,-31.2% (active)
15,Cc1cc2c3c(cccc3c1)C(=O)c1ccccc1-2,101% (inactive)
16,COc1cc2cc(Oc3ccc(NC(=O)c4ccccc4)cc3)c(C)nc2cc1OC,100% (inactive)
17,CCOC(=O)c1cc2c(n1C)-c1nc(NC(C)=O)sc1CCC2,102% (inactive)
18,COc1cc(-c2ccc3c(c2)NC(=O)/C3=C\c2ccc[nH]2)ccc1O,-12.6% (active)
19,Nc1ccc(CC[C@H]2CCC/C=C/[C@@H]3C[C@H](O)C[C@H]3[C@H](O)/C=C/C(=O)O2)cc1,-8.51% (active)
20,c1ccc2cc(Cn3cc[n+](Cc4ccc5ccccc5c4)c3)ccc2c1,-33.6% (active)

row,Compound,growth
1,COc1ccc(C2CC(c3ccc(OC)c(OC)c3)=NN2C(=O)c2cc(OC)c(OC)c(OC)c2)c(OC)c1 (stereo not given),84% (inactive)
2,CCCCC/C(C=C(C#N)C#N)=C/c1ccccc1,6.33% (active)
3,CN(C(=O)c1ccccc1)N(C)C(=O)c1ccccc1,92.8% (inactive)
4,FC(F)(F)c1ccc2c(c1)n1cnnc1c1nncn21,104% (inactive)
5,CCN1CCN(Cc2ccc(-c3cc4c(N[C@H](C)c5ccccc5)ncnc4[nH]3)cc2)CC1,14.5% (inactive)
6,C[C@@H](C[C@H](CCO)c1cc(C(F)(F)F)cc(C(F)(F)F)c1)c1ccc2ccccc2c1,93.5% (inactive)
7,COc1cccc(/C=C/C(=O)Nc2cc(OC)c3c(c2)OCO3)c1,78% (inactive)
8,COc1ccc(OCC(CO)N2CCN(c3ccccc3)CC2)cc1 (stereo not given),123% (inactive)
9,CC(=O)N1Cc2ccccc2C(C)Cc2cc(Cl)ccc21 (stereo not given),111% (inactive)
10,Cc1cc(N2CCN(CC(=O)Nc3ccc4c(ccn4Cc4ccccc4)c3)CC2)nc(N2CCCCCC2)n1,12.1% (inactive)
11,Cn1cc2c(c1)-c1nc(Nc3ccccc3)ncc1CC2,97.3% (inactive)
12,COc1ccc2nc3cc(Cl)ccc3c(NCCNCC(O)CO)c2c1 (stereo not given),15.6% (inactive)
13,Clc1ccc2c(NCCCNc3nc(-n4ccnc4)nc4ccccc34)ccnc2c1,69.4% (inactive)
14,COc1ccc(-c2nnc(SCC(=O)N3CCN(c4cc5c(cc4F)c(=O)c(C(=O)O)cn5C4CC4)CC3)o2)cc1OC,66.8% (inactive)
15,CN1CCN(CCCOc2cccc3nc(Nc4cc(Cl)cc(Cl)c4)ccc23)CC1,56.4% (inactive)
16,OC(c1cccc(-n2ccc(C(F)(F)F)n2)c1)c1cnccc1NC1CCCCCC1 (stereo not given),-35.7% (active)
17,Cc1ccc(S(=O)(=O)Nn2c3c(cc(-c4nc5ccccc5s4)c2=O)CCCCCC3)cc1,102% (inactive)
18,O=C1C=CC(=O)N1c1cc(Cl)c(Cl)cc1Cl,80.4% (inactive)
19,Oc1ccc(Cc2ccc(O)c(C3CC(c4ccc(Cl)cc4)=NN3)c2)cc1C1CC(c2ccc(Cl)cc2)=NN1 (stereo not given),-23.6% (active)
20,CNS(=O)(=O)c1cccc(-c2ccc3c4c(n(C)c(=O)c3c2)-c2ccccc2C4=O)c1,-4.99% (active)
